JMJD2A Tudor: blocks the human JMJD2A Tudor domain; AlphaScreen JMJD2A-Tudor / H3K4me3 peptide binding; O75164; actives 4.4% (n = 390,000); Potency, µM (highest dose often 114 µM), hits mostly inhibitors; further: nearly all actives have a fitted effect of over 50% in size
BAZ2B block: blocks human BAZ2B; AlphaScreen BAZ2B-H3K14Ac peptide displacement; Potency, µM (highest dose often 114 µM), actives largely listed as inhibitors; actives 4.4% (n = 360,000); AID 504333; Q9UIF8; further: nearly all actives have a fitted effect of over 60% in size
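In this displacement format the biotinylated H3(5-23) peptide acetylated at Lys14 serves as ligand at 50 nM, with BAZ2B at 50 nM in PBS pH 7.4 containing 0.01% Tween-20. Donor and acceptor beads are 10 ug/mL final.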
12-LOX inh: inhibitors of human 12S-lipoxygenase ALOX12; P18054; purified 12hLO, xylenol orange hydroperoxide absorbance; Potency, µM (doses to about 108 µM), most hits filed as inhibitors; actives 1.1% (n = 580,000); AID 1671190
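Purified human 12hLO (150 nM final) in 25 mM Hepes, 0.01% Triton X-100, pH 7.0 was preincubated 15 min at room temperature with compound. Then 40 uM arachidonic acid was added, 30 min. Hydroperoxide was read by Fe-XO absorbance ratio 573/405 nm.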
G9a block: blocks human histone lysine methyltransferase G9a | Q96KQ7 | G9a H3K9 monomethylation, AlphaScreen, 2 h | Potency, µM (series often up to 102 µM), most hits filed as inhibitors | actives 8.8% (n = 350,000) | AID 504332; further: nearly all actives have a fitted effect of over 75% in size
Target sequence (Q96KQ7 913-1193 limits assumed): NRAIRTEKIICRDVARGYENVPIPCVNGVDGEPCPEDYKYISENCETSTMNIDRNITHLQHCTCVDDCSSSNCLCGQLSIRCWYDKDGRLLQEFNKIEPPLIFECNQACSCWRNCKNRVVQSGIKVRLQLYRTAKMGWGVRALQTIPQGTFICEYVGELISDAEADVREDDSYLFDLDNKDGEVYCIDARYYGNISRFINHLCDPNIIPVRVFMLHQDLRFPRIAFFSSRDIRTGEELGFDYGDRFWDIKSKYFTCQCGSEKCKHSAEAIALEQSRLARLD
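Compounds were preincubated with 20 nM G9a for 15 min, after which biotinylated H3K9 peptide (500 nM) and SAM (20 uM) started a 2 h room-temperature reaction. Monomethylated product was quantified by antibody-based AlphaScreen chemiluminescence.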
HP1b chromo inh: blocks HP1-beta chromodomain binding to methylated histone tails; Potency, µM (top dose mostly 114 µM), usual class: inhibitors; AID 540317; actives 0.56% (n = 390,000); P83916; AlphaScreen HP1-beta / biotin-H3K9me3 peptide binding; further: nearly all actives have a fitted effect of over 70% in size
Target sequence (P83916 whole entry, looked up): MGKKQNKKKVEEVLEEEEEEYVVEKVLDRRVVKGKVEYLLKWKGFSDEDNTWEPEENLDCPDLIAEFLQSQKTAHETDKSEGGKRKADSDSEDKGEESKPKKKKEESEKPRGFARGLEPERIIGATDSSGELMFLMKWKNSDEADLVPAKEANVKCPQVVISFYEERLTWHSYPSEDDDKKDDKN
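HP1-beta protein (50 nM final) preincubated 30 min at room temperature with biotinylated H3(1-18)K9me3 peptide (50 nM) in PBS pH 7.4, 0.01% Tween-20, then compound added for 30 min. AlphaScreen streptavidin donor/nickel chelate acceptor beads (10 ug/mL final), 30 min dark, luminescence read.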
PLK1 PBD inh: PLK1 (human) polo-box domain binding inhibition | Potency, µM, usual class: inhibitors | P53350 | AID 720504 | actives 2.8% (n = 360,000) | Plk1 PBD binding of FITC phosphopeptide, fluorescence polarization; further: series mostly up to about 57 µM; nearly all actives have a fitted effect of over 65% in size
Hits are given with their value; i = inactive; ? = inconclusive; nt = not tested or not shown; ! = not confirmed by another sample; [ ] = another dose, or the depositor's remark. In the library only some 9% were active in any assay of this set; here they are far more common. The call rests on the fitted dose curve; in most records, active means well fitted curve in the direction sought with a large enough effect; inconclusive means small, poorly fitted or top-dose-only effect, or another doubt; inactive means no such curve, though single readings can be large; an effect the other way counts as inactive or inconclusive.

SMILES	JMJD2A Tudor	BAZ2B block	12-LOX inh	G9a block	HP1b chromo inh	PLK1 PBD inh
COc1cccc(C(=O)NCCSCc2ccccc2Cl)c1	i	i	i	i	i	i
Cc1cccc(/C=N/n2c(C3CCCCC3)n[nH]c2=S)c1	56.2µM	?	nt	2.51µM	i	26.7µM
Cc1ccccc1C(=O)NNC(=S)NC(=O)c1cccnc1	i	i	?	6.3µM	i	i
Cc1ccc(NC(=O)c2ccc(=O)n(CC(=O)Nc3cccc(C)c3)n2)cc1	i	i	?	i	i	nt
Brc1ccc(-c2noc(COc3ccc4c(c3)CCC4)n2)o1	i	56µM	?	22µM	i	i
Cc1ccccc1N1CCN(C2CCCN(C(=O)CCC(F)(F)F)C2)CC1 (stereo not drawn)	i	i	?	i[0.501 µM]	i	i
CCOC(=O)c1cc(C)n(CC2CCC(C(=O)Nc3ccc(C)c(F)c3)CC2)c1C (stereo not drawn)	i	?	i	i	i	nt
O=C(Cn1c(-c2cccs2)cc2ccccc21)NCCCN1CCN(c2cccc(Cl)c2)CC1	?	25.1µM	i	?	i	nt
COC(=O)c1c(NC(=O)COC(=O)CCS(=O)(=O)c2ccc(C)cc2)sc(C)c1C	i	i	i	i	i	i
C=CCNC(=S)N1CCN(c2ncc3c(=O)c(C(=O)O)cn(CC)c3n2)CC1	50µM	i	i	nt	i	i
CC(C)CCNC(=O)CC1Nc2c3ccccc3nc(=S)n2C1=O (stereo not drawn)	i	i	i	56µM	i	i
C=CCNc1nc2c(c(=O)n(C)c(=O)n2C)n1Cc1ccc(Cl)cc1	nt	nt	i	nt	nt	nt
S=C(Nc1ccccc1)Nc1nc2ccccc2n1CCOc1ccc(Cl)cc1	?	7.1µM	8.9µM	i	?	i
O=C(NC(=S)Nc1ccc(-c2ccc(CO)o2)cc1)c1cccs1	i	nt	nt	?	i	?
S=c1[nH]nc(-c2ccccc2)n1/N=C/c1cccc(Br)c1	i	i	i	i[0.501 µM]	i	?
O=C(CN1C(=O)c2ccccc2S1(=O)=O)c1ccc(Cl)cc1Cl	i	nt	8.9µM!	nt	i	i
O=C(NCCCN1CCOCC1)c1ccc2c(=O)n(-c3ccc(F)c(Cl)c3)c(=S)[nH]c2c1	i	i	i	40µM	i	i
CC(C)(C)OC(=O)NCCc1nnc(SCc2ccc(Cl)cc2Cl)o1	i	i	i	i[12.7 µM]	i	i
COC(=O)/C(=C(/F)Sc1cc(C)c(O)c(C)c1)C(F)(F)F	i	?	nt	?	i	3.77µM
COc1cc(/C=C(\C#N)C(=O)Nc2ccccn2)ccc1O	i	i	?	?	i	i
CC(C)NCC#CCOc1ccc(Cl)cc1	45µM	?	i	7.9µM	i	i
N#C/C(=C\C=C\c1ccccc1[N+](=O)[O-])C(=O)NCc1ccccc1	?	?	i	40µM	?	i
O=C(COC(=O)CNC(=O)c1ccco1)NCCN1C(=O)CSC1=O	i	i	i	i	i	i
Fc1cccc(/C=N/Nc2nncc3ccccc23)c1	20µM	i	i	i	i	21µM
CC1C(c2ccccc2)=[N+]([O-])C(C)(C)N1O (stereo not drawn)	nt	nt	i	nt	nt	nt
SMILES	JMJD2A Tudor	BAZ2B block	12-LOX inh	G9a block	HP1b chromo inh	PLK1 PBD inh
Cc1ccc(C)c(N2CCN(S(=O)(=O)c3ccc4[nH]c5c(c4c3)CCCC5)CC2)c1	i	i	i	?	i	nt
Cc1c(OCc2nn[nH]n2)ccc2c3c(c(=O)oc12)CCC(C)C3 (stereo not drawn)	i	i	?	50µM	i	i
COc1ccc2nc(NN=C(C)c3ccccn3)cc(C)c2c1	45µM	nt	?	nt	?	i
CC(=O)c1cccc(NC(=O)CSc2ccc(-c3sc(C)nc3C)nn2)c1	i	i	i	?	i	i
COC(=O)c1ccc(NC(=O)CN2C(=O)CNC2=O)cc1	i	i	i	13µM	i	i
Clc1ccccc1Cc1noc(CN2CCSCC2)n1	i	i	i	i[12.7 µM]	i	i
COc1cccc(C(=O)Nc2ccc3nc4n(c(=O)c3c2)CCCC4)c1	i	i	i	i	i	i
CCOc1cc(/C=C(\C#N)C(=O)Nc2cccc(C(=O)O)c2)ccc1OCc1ccccc1Cl	56µM	50µM	i	50µM	i	21µM
O=C(CSc1ccc(-c2ccco2)nn1)NCc1ccc(F)cc1	i	i	i	45µM	i	i
CCOc1ccc(CNCCN2CCCC2)cc1	12.6µM	56.2µM	?	2.82µM	?	i
CCCOc1ccc(C(=O)CCC(=O)OCC(=O)Nc2ccc(OCC)cc2)cc1	nt	i	i	i[12.7 µM]	nt	nt
CCN(CC)c1ccc(C(=O)N2CCCC2c2nncn2Cc2ccncc2)cc1 (stereo not drawn)	nt	nt	i	nt	nt	nt
Cc1cc2[nH]c(=O)c(=O)[nH]c2cc1S(=O)(=O)N(C)C1CCCCC1	3.55µM	i	i	nt	i	i
Cc1c(C(=O)OCc2ccccc2)[nH]c2c1C(=O)CC(c1ccco1)C2 (stereo not drawn)	25µM	50µM	nt	?	71µM	?
CCOc1ccc(NC(=S)N(CCCN2CCCC2)Cc2cccn2Cc2ccc(Cl)cc2)cc1	?	?	i	40µM	i	i
Cc1ccn2c(Nc3ccc4c(c3)OCO4)c(-c3ccco3)nc2c1	?	i	i	4.5µM	?	nt
COc1ccc2[nH]c3c(c2c1)CCN1C(=O)N([C@@H](C)C(=O)NCc2ccccc2)C(=O)[C@]31C	i	i	i	nt	i	i
Cc1oc(-c2cccc(Cl)c2)nc1CN1CCCC(C(=O)NCc2ccc(Cl)cc2)C1 (stereo not drawn)	?	?	?	i	i	nt
O=C(Oc1cccnc1)c1cc(S(=O)(=O)N2CCCCC2)ccc1Cl	i	i	i	?	i	17µM
Cc1cc(C)c(NC(=O)C2CCCCN2C)c(C)c1 (stereo not drawn)	i	?	?	89.1µM	i	i
Cc1cc(-c2n[nH]c(=S)n2/N=C/c2cc([N+](=O)[O-])ccc2Cl)n[nH]1	7.9µM	?	?	1.8µM	?	i
N#C/C(=C\c1ccccc1[N+](=O)[O-])C(=O)NCc1ccccc1	i	i	?	nt	i	i
O=C(Nc1nc(=S)ss1)c1ccc(Cl)cc1Cl	i	i	?	?	?	15µM
Cc1ccc(Cn2cc(-c3ccncc3)cc2C(=O)N2CCN(C)CC2)cc1	nt	nt	i	nt	nt	nt
COC(=O)CNC(=O)C1CC(=O)N(CCc2ccc(F)cc2)C1 (stereo not drawn)	i	i	i	i	i	?
Cc1cc(OCC(=O)NNC(=S)NC(=O)c2cccs2)ccc1Cl	i	i	i	31.6µM	i	i
